The source made the active and inactive calls. The calls were made as follows: active = hit-call score of the fitted dose curve at least 0.9, where 1 is the maximum; inactive = score below 0.9.
Test system: not listed separately
Test: ATG_NFI_CIS: Attagene CIS-FACTORIAL HepG2 Assay for human Nuclear Factor I (NFI) (AID 2282989)
Conditions: HepG2 cis-regulatory reporter, NFI response element transcription; actives raise or lower the signal
Method in brief: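 Reporter transcripts were measured by RT-PCR with fluorescent primer extension and capillary electrophoresis 24 h post-treatment. HepG2 cells carried transiently transfected cis-regulated reporter constructs reporting endogenous factor activity; gain or loss fitted against DMSO baseline.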
With `CCN(CC)c1ccccc1` the outcome was “inactive”.
With `FC(F)(F)C(F)(C(F)(F)F)C(F)(F)C(F)(F)CC1CO1` (stereo not drawn) the outcome was “inactive”.
For `CCOP(=S)(OCC)SCSc1ccc(Cl)cc1`, the outcome was “inactive”.
With `c1nc[nH]n1` the outcome was “inactive”.
For `Clc1ccc(Oc2ccccc2)cc1`, the outcome was “inactive”.
With `c1cc2c3c(cccc3c1)CC2` the outcome was “inactive”.
For `CCN(CC)C1CCCCC1`, the outcome was “inactive”.
For `Cc1cc(C)c(C(=O)P(=O)(c2ccccc2)c2ccccc2)c(C)c1`, the AC50 was 55.2 µM (active).
With `CCCCC(CC)COP(=O)(Oc1ccccc1)Oc1ccccc1` (stereo not drawn) the AC50 was 158 µM (active).
For `CCOc1ccc(C(C)(C)COCc2cccc(Oc3ccccc3)c2)cc1`, the outcome was “inactive”.
With `CCCCN(CC)C(=O)SCCC` the outcome was “inactive”.
For `COP(=O)(O)OC`, the outcome was “inactive”.
In the case of `Cc1cccc(N)c1`, the outcome is reported as “inactive”.
With `Nc1ccc(Sc2ccc(N)cc2)cc1` the outcome was “inactive”.
In the case of `O=C(O)C1C(C(=O)O)C2(Cl)C(Cl)=C(Cl)C1(Cl)C2(Cl)Cl` (stereo not drawn), the outcome is reported as “inactive”.
For `Nc1cc2c3c(c1)C(c1ccccc1)=N[C@@H](NC(=O)c1cccnc1)C(=O)N3CC2`, the outcome was “inactive”.
In the case of `CCOP(=S)(OCC)SCSCC`, the outcome is reported as “inactive”.
For `OCC1CO1` (stereo not drawn), the outcome was “inactive”.
For `O=P(OCC(Br)CBr)(OCC(Br)CBr)OCC(Br)CBr` (stereo not drawn), the outcome was “inactive”.
In the case of `c1ccc(OP(Oc2ccccc2)Oc2ccccc2)cc1`, the outcome is reported as “inactive”.
With `CCOS(=O)(=O)OCC` the outcome was “inactive”.
In the case of `ClC1=C(Cl)C2(Cl)C3C(Cl)C(Cl)CC3C1(Cl)C2(Cl)Cl` (stereo not drawn), the outcome is reported as “inactive”.
For `CC(Cl)(Cl)C(=O)O`, the outcome was “inactive”.
With `OCC(F)(F)OC(F)(F)C(F)(F)OC(F)(F)CO` the outcome was “inactive”.
In the case of `CCCN(CCC)c1c([N+](=O)[O-])cc(C(C)C)cc1[N+](=O)[O-]`, the outcome is reported as “inactive”.
For `C=CC(=O)OCC(CC)(COC(=O)C=C)COC(=O)C=C`, the outcome was “inactive”.
With `CC(Cl)CN(C)C` (stereo not drawn) the outcome was “inactive”.
With `Oc1ccc(I)cc1` the outcome was “inactive”.
For `N#C/C=C/c1ccccc1`, the outcome was “inactive”.
For `CO/N=C(/C(=O)OC)c1ccccc1COc1ccccc1C`, the outcome was “inactive”.
In the case of `CC1(C)CN=C(NN=C(/C=C/c2ccc(C(F)(F)F)cc2)/C=C/c2ccc(C(F)(F)F)cc2)NC1`, the AC50 is reported as 15.4 µM (active).
With `O=C(O)C(F)(F)OC(F)(F)C(F)(F)OC(F)(F)C(=O)O` the outcome was “inactive”.
For `[N-]=[N+]=[N-]`, the outcome was “inactive”.
In the case of `O=C(O)C=CC(F)(C(F)(F)F)C(F)(F)F`, the outcome is reported as “inactive”.
With `CCCCc1ccccc1` the outcome was “inactive”.
For `ClC(Cl)(Cl)c1ccccc1`, the outcome was “inactive”.
With `O=[N+]([O-])c1ccccc1` the outcome was “inactive”.
With `CSC(C)(C)C=NO` the outcome was “inactive”.

Molecular target: Myc proto-oncogene protein (Homo sapiens) (UniProt P01106)
Sequence (P01106 whole entry, looked up): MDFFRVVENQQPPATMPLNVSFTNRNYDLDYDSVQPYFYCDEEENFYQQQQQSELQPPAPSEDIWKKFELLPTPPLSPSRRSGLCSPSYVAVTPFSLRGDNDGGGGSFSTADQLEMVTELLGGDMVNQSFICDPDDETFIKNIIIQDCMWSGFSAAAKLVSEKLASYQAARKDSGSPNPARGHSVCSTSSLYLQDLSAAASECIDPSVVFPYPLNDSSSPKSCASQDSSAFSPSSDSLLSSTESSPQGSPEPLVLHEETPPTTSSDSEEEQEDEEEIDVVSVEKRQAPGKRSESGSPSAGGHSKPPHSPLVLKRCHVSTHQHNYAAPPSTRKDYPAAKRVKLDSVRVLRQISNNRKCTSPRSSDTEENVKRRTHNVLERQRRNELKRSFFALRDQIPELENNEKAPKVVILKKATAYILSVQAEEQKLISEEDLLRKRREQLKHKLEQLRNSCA
Test: ATG_Myc_CIS: Attagene CIS-FACTORIAL HepG2 Assay for human Myelocytomatosis (Myc) Proto-Oncogene Transcription Factor (AID 2282990)
Conditions: HepG2, Attagene cis-reporter transcription factor activity; actives raise or lower the signal
Method in brief: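 DMSO-normalised, bidirectionally fitted reporter mRNA signal. HepG2 cells transfected with cis reporter constructs, treated 24 h; transcripts detected by RT-PCR, 6-FAM primer extension and CE.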
For `CCN(CC)c1ccccc1`, the outcome was “inactive”.
With `FC(F)(F)C(F)(C(F)(F)F)C(F)(F)C(F)(F)CC1CO1` (stereo not drawn) the outcome was “inactive”.
In the case of `CCOP(=S)(OCC)SCSc1ccc(Cl)cc1`, the outcome is reported as “inactive”.
For `c1nc[nH]n1`, the outcome was “inactive”.
For `Clc1ccc(Oc2ccccc2)cc1`, the outcome was “inactive”.
In the case of `c1cc2c3c(cccc3c1)CC2`, the outcome is reported as “inactive”.
For `CCN(CC)C1CCCCC1`, the outcome was “inactive”.
For `Cc1cc(C)c(C(=O)P(=O)(c2ccccc2)c2ccccc2)c(C)c1`, the AC50 was 49.1 µM (active).
For `CCCCC(CC)COP(=O)(Oc1ccccc1)Oc1ccccc1` (stereo not drawn), the AC50 was 143 µM (active).
With `CCOc1ccc(C(C)(C)COCc2cccc(Oc3ccccc3)c2)cc1` the outcome was “inactive”.
For `CCCCN(CC)C(=O)SCCC`, the outcome was “inactive”.
In the case of `COP(=O)(O)OC`, the outcome is reported as “inactive”.
For `Cc1cccc(N)c1`, the outcome was “inactive”.
In the case of `CC(C)(C)c1ccc(O)cc1`, the outcome is reported as “inactive”.
With `Nc1ccc(Sc2ccc(N)cc2)cc1` the outcome was “inactive”.
